# Measurements as given in PubChem BioAssay.
# The source made the active and inactive calls. Unless noted, no rule for the calls is given here.
# Assays:
# [1] = HepG2 liver cancer cell viability effects, profiling panel, resazurin fluorescence, 24 h, PK04 Diversity Set (AID 1172); conditions: higher = more signal
# [2] = basal S. cerevisiae growth modulation, no modifier, primary screen, OD600, strain BY4716, 24 h, basal condition (AID 1173); conditions: OD600, 24 h, higher = more signal, called active from +8 up or from −8 down
# [3] = MM1S myeloma cell viability, profiling panel, resazurin fluorescence, basal, 24 h, PK04 Diversity Set (AID 1174); conditions: higher = more signal, called active from +8 up or from −8 down;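 also: MM1S multiple myeloma cell line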
# [4] = target: Dihydroorotate dehydrogenase (quinone), mitochondrial (Plasmodium falciparum (isolate 3D7)) (UniProt Q08210); experiment: PfDHODH enzyme inhibitors, primary screen, biochemical, C-terminal His tag, absorbance 600 nm (AID 1175); conditions: DCIP absorbance 600 nm, higher = more signal, called active from +8 up or from −8 down;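 also: recombinant parasite enzyme with a five histidine tag at its C terminus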
# [5] = P. aeruginosa biofilm formation inhibitors, primary screen, strain PAO1, LB-PBS medium, absorbance 600 nm (AID 1176); conditions: P. aeruginosa PAO1 growth/biofilm, A600, 12 h; higher = more signal
# [6] = S. cerevisiae RM11-1a growth modifiers, primary screen, strain RM11-1a, OD600, basal, 24 h (AID 1177); conditions: OD600, 24 h, higher = more signal, called active from +8 up or from −8 down;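 also: cultures grown under basal conditions with no added stressor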
# [7] = E. coli acrAB mutant growth effects, primary screen, E. coli filamentation inducers, strain DRC39, OD650, 24 h (AID 1178); conditions: higher = more signal, called active from +8 up or from −8 down;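 also: growth measured as culture turbidity by optical density at 650 nm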
# [8] = E. coli acrAB mutant growth effects, primary screen, E. coli filamentation inducers, strain DRC39, OD650, 48 h (AID 1179);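 also: screen aims at cell division blockers that make cells filament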; conditions: E. coli DRC39 delta-acrAB growth, higher = more signal, called active from +8 up or from −8 down
# [9] = RPMI8226 myeloma cell viability, profiling panel, resazurin fluorescence, basal, 24 h, PK04 Diversity Set (AID 1180); conditions: higher = more signal;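 also: RPMI8826 multiple myeloma cell line at 5000 cells per well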
# [10] = target: E3 ubiquitin-protein ligase XIAP (Homo sapiens) (UniProt P98170); experiment: XIAP binders, primary screen, biophysical, small-molecule microarray, fluorescence 635 nm (AID 1181); conditions: small-molecule microarray binding, higher = more signal;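 also: score merges 667 nm emission and signal to noise over triplicate slides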
# [11] = system: XIP peptide (Xip251-270) binding; experiment: small-molecule binders of XIP peptide, primary screen, biochemical, small-molecule microarray, fluorescence 635/667 nm, 0.1 µg/mL protein (AID 1182); conditions: fluorescent protein binding, 635 nm, higher = more signal, called active from +8 up or from −8 down
# XIP peptide (Xip251-270) = experiment: small-molecule binders of XIP peptide, primary screen, biochemical, small-molecule microarray, fluorescence 635/667 nm, 0.5 µg/mL protein (AID 1183); conditions: small-molecule microarray binding, fluorescence 635 nm; higher = more signal
# [12] = Plasmodium falciparum growth inhibition, primary screen, strain 3D7, DAPI fluorescence, 100 nL (AID 1184);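 also: parasites grown inside human red blood cells in medium with human serum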; conditions: P. falciparum 3D7 growth, 3 d, higher = more signal
# [13] = target: Homeobox protein Hox-A13 (Mus musculus) (UniProt Q62424); experiment: inhibitors of HoxA13-DNA binding, primary screen, biochemical, fluorescence polarization, labeled oligonucleotide (AID 1185); conditions: 15 min, higher = more signal, called active from +8 up or from −8 down
# [14] = inhibitors of hydroxyurea-induced Chk1 phosphorylation, primary screen, imaging, HeLa, phospho-Chk1 antibody, percent positive cells (AID 1186); conditions: hydroxyurea-induced phospho-Chk1 immunofluorescence imaging, higher = more signal
# [15] = inhibitors of hydroxyurea-induced Chk1 phosphorylation, primary screen, imaging, HeLa, phospho-Chk1 nuclear intensity (AID 1187); conditions: hydroxyurea-induced phospho-Chk1 immunofluorescence imaging, higher = more signal
# Homeobox protein Hox-A13 (Mus musculus), sequence (Q62424 whole entry, looked up): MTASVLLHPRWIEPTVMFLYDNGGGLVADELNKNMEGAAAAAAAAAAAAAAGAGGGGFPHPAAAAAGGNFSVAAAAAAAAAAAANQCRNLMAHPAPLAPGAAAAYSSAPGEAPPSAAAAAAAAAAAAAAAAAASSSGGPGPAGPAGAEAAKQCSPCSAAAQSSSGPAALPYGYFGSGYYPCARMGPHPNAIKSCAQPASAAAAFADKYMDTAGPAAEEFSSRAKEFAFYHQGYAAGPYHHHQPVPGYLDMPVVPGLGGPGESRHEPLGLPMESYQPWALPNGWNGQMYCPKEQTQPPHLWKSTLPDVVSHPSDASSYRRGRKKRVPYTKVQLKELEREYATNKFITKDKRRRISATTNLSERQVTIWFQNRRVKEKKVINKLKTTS
# Dihydroorotate dehydrogenase (quinone), mitochondrial (Plasmodium falciparum (isolate 3D7)), sequence (Q08210 whole entry, looked up): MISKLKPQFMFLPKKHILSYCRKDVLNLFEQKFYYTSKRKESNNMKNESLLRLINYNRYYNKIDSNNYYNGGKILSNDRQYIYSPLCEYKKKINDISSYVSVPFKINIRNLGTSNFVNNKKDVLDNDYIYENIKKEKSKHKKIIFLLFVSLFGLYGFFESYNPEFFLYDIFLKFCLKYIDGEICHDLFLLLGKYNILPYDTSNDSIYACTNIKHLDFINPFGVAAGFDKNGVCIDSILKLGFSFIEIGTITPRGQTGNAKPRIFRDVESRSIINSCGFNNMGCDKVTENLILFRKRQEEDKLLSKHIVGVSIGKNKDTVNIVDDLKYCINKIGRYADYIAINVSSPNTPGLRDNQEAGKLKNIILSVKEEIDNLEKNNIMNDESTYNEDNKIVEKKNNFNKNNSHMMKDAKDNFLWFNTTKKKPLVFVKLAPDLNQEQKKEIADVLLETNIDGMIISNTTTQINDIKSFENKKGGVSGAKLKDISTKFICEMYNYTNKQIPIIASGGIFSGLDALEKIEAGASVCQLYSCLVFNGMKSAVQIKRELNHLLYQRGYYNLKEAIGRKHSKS
# E3 ubiquitin-protein ligase XIAP (Homo sapiens), sequence (P98170 whole entry, looked up): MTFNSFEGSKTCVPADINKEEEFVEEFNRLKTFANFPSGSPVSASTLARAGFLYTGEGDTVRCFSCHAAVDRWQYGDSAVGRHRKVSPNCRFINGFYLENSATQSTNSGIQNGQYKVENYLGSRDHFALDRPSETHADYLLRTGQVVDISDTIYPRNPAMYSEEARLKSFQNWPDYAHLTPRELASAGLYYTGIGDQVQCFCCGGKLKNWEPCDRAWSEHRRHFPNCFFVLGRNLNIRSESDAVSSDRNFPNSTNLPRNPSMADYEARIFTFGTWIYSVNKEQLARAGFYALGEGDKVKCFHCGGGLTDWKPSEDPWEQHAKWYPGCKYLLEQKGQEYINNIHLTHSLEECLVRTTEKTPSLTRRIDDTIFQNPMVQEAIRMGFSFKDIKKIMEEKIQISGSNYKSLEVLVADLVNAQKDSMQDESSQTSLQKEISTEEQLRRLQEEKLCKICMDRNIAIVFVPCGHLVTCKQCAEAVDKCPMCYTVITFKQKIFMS
Compound,z-score [1],z-score [2],z-score [3],composite z-score [4],z-score [5],z-score [6],z-score [7],z-score [8],z-score [9],composite z-score [10],composite z-score [11],composite z-score (XIP peptide (Xip251-270)),z-score [12],z-score [13],z-score [14],z-score [15]
CCOC(=O)C[C@H]1[C@H](OC(=O)c2ccccc2-c2ccccc2)[C@@H](NC(=O)c2ccc3ccccc3c2)c2cc(OCCCO)ccc2N1C(=O)c1ccccc1,-0.655,0.264 (inactive),0.0324 (inactive),0.198 (inactive),-0.341 (inactive),0.874 (inactive),0.547 (inactive),0.203 (inactive),0.225,-0.0988,-0.323 (inactive),0.306,-1.72,-2.39 (inactive),0.185 (inactive),0.361 (inactive)
CC(c1ccccc1)C(O)C1C=CC2C(=O)N(C)C(=O)C2N1Nc1ccccc1 (configuration not stated),-0.705,-0.0181 (inactive),-1.27 (inactive),-0.475 (inactive),0.944 (inactive),-0.0455 (inactive),-1.12 (inactive),-0.374 (inactive),-1.1,-0.0654,0.255 (inactive),0.726,0.139,-3.9 (inactive),0.378 (inactive),-0.484 (inactive)
COCCOC(=O)N1C(=O)[C@@]2(c3cc(C#CC4(O)CCCCCC4)ccc31)[C@H](C(=O)N1CCc3cc(OC)c(OC)cc3C1)[C@H]1C(=O)O[C@H](c3ccccc3)[C@H](c3ccccc3)N1[C@@H]2c1ccc(OCCO)cc1,-0.614,1.66 (inactive),-0.935 (inactive),-0.494 (inactive),3.41 (inactive),2.54 (inactive),-0.201 (inactive),0.389 (inactive),-0.607,0.107,0.402 (inactive),0.62,-2.25,2.15 (inactive),-0.149 (inactive),-0.247 (inactive)
CCCCC=C[C@@H](NC(=O)OCc1ccccc1Cl)c1ccccc1,-0.656,1.33 (inactive),-1.19 (inactive),0.0518 (inactive),0.84 (inactive),1.48 (inactive),-1.32 (inactive),-0.892 (inactive),-1.2,0.0137,-0.549 (inactive),0.573,-1.37,2.14 (inactive),0.663 (inactive),-0.117 (inactive)
CCOC(=O)C1=CC[C@@H](c2ccccc2F)N(S(=O)(=O)c2ccc(C)cc2)[C@H]1c1ccccc1,0.325,0.837 (inactive),-0.0773 (inactive),-0.496 (inactive),0.698 (inactive),0.262 (inactive),-0.308 (inactive),-0.35 (inactive),-0.781,-0.195,-0.0895 (inactive),0.563,-2.02,1.41 (inactive),0.0286 (inactive),-0.82 (inactive)
COc1ccc([Si](C)(C)[C@@H]2[C@@H](CCO)O[C@]3(C(=O)N(Cc4ccccc4)c4ccc(N5CCOC5=O)cc43)[C@H]2C)cc1,-1.13,1.81 (inactive),-2.51 (inactive),-0.981 (inactive),0.933 (inactive),4.01 (inactive),-0.957 (inactive),-0.978 (inactive),-2.79,0.0605,0.849 (inactive),0.869,-2.79,-1.94 (inactive),-1.29 (inactive),-1.14 (inactive)
O=C(Cc1ccccc1)[C@H]1C2C=CCCC(c3ccccc3)=C2CN1Cc1ccccc1 (some centres not stated),1.37,-2.98 (inactive),0.806 (inactive),-0.658 (inactive),1.44 (inactive),-0.546 (inactive),1.64 (inactive),1.29 (inactive),1.08,-0.441,1.11 (inactive),-0.0929,0.979,-2.16 (inactive),-0.171 (inactive),0.213 (inactive)
